{"source": "PubChem BioAssay (NCATS)", "note": "Inconclusive results are not listed. Calls of active or inactive are those of the source. Calls follow the shape of the dose curve; as a rule, active = well fitted activation curve with a large enough effect in the signal ratio, with a control signal flat (not every such curve was filed as active); inconclusive = small, poorly fitted or top-dose-only effect, or effect the other way, or a change in a side signal; inactive = flat fitted curve, though single readings scatter; the % refers to the signal ratio. Potency is read from the fitted curve at half-maximal effect.", "data": [{"test": "qHTS Assay for Identification of Small Molecule Agonists for Hypoxia Response Element Signaling Pathway (AID 914); as to activation: % of control where 0% means no effect", "conditions": "ME-180 HRE-bla reporter, beta-lactamase ratio, CoCl2, 17 h; activation: stronger effect = higher value", "excerpt": "NIH Molecular Libraries Screening Centers Network [MLSCN]\nNIH Chemical Genomics Center [NCGC]\nHypoxia-inducible factor-1 (HIF-1) is the major hypoxia-regulated transcription factor that controls cellular responses to low oxygen concentration. HIF-1 is composed of two subunits: hypoxia responsive HIF-1 alpha and constitutively expressed HIF-1 beta, which is also known as aryl hydrocarbon receptor nuclear translocator. During hypoxic conditions, HIF-1 alpha heterodimerizes with HIF-1 beta and translocates into the nucleus where the HIF-1 complex binds to the hypoxia-response element (HRE) and activates expression of target genes such as VEGF (vascular endothelial growth factor). HIF-1 alpha protein levels are elevated in many solid tumors, including those of the cervix and brain. Within tumors, cells that are the greatest distance from blood vessels and therefore the most hypoxic express the highest levels of HIF-1 alpha. Therapeutic blockade of the HIF-1 signaling pathway in cancer cells therefore provides an attractive strategy for development of anticancer drugs.\nUsing a beta-lactamase reporter-gene under control of the hypoxia response element, a cell-based assay [CellSensor(TM) HRE-bla ME-180 developed by Invitrogen Corp.] was used to measure hypoxia-induced signaling. Library compounds were measured for their ability to positively modulate the action of EC50 CoCl2 on reporter gene activity. Compounds were screened in a titration series in 1536-well format. Positive modulators were identified based on the AC50 values derived from the screening data.\nNCGC Assay Protocol Summary:\n2500 cells/5uL in Opti-MEM medium containing 0.5% dialyzed FBS, 0.1 mM NEAA, 1 mM sodium pyruvate and 10 mM HEPES was dispensed into 1536-well plates and cells were cultured at 37 degrees Celsius overnight. Next day 23 nL of compounds or DMSO were delivered to each well using a pin tool, and 1uL of EC50 level of CoCl2, or EC100 level of CoCl2, or assay medium was added. And then the plates were incubated at 37 degrees Celsius for 17 hours. 1 uL of CCF4-dye mixture was added to each well. After incubated at room temperature for 2.5 hours the plates were measured on an EnVision plate reader at Excitation 405nm, Emission1=460nm and Emission 2=530nm. The %Activity was determined from the ratio of 460nm/530nm.", "values": [{"molecule": "COc1ccc(-n2c(=O)c(CCc3ccccc3)nc3cnc(N4CCNCC4)nc32)cc1", "Potency": "3.16 µM (active)"}, {"molecule": "COC(=O)c1ccc(=O)n(Cc2ccc3c(c2)OCO3)c1", "activation": "26.1% (inactive)"}, {"molecule": "O=C(NC1CCCCC1)[C@H](O)[C@@H](O)C(=O)NC1CCCCC1", "activation": "12.1% (inactive)"}, {"molecule": "CC(C)Oc1ccc(/C(O)=C2/C(=O)C(=O)N(CCN(C)C)C2c2ccco2)cc1", "note": "(stereo not given)", "activation": "-2.15% (inactive)"}, {"molecule": "C=CCn1c(=S)[nH]c2nc3c(cc2c1=O)COC(C)(C)C3", "activation": "-5.87% (inactive)"}, {"molecule": "Cc1cc(C)n(C(=O)CNC(=O)c2ccc3c(c2)OCCO3)n1", "activation": "-10.8% (inactive)"}, {"molecule": "COCc1cc(C)nc(N)c1C#N", "activation": "1.6% (inactive)"}, {"molecule": "C=C(C)CN(CC)CCC(=O)Nc1ccc(OC)cc1OC", "activation": "-8.71% (inactive)"}, {"molecule": "CCOC(=O)C1=C(C)NC(SCC(=O)Nc2nc(C)cs2)=C(C#N)C1c1cccs1", "note": "(stereo not given)", "Potency": "10 µM (active)"}, {"molecule": "CCCCCCc1cc2cc(-c3nnc(-c4ccccc4O)o3)c(=O)oc2cc1O", "Potency": "3.16 µM (active)"}, {"molecule": "COCCCn1c(C)nc2c(c1=O)c1nc3ccccc3nc1n2CCc1ccccc1", "activation": "-19.8% (inactive)"}, {"molecule": "Cc1ccc(CNC(=O)c2cc3c(=O)n4ccccc4nc3n(CC3CCCO3)c2=N)cc1", "note": "(stereo not given)", "Potency": "7.94 µM (active)"}, {"molecule": "COc1ccc(C2=CC(c3ccc(C)cc3)n3nnnc3N2)cc1", "note": "(stereo not given)", "Potency": "10 µM (active)"}, {"molecule": "CCn1c(-c2ccco2)n[nH]c1=S", "activation": "13.1% (inactive)"}, {"molecule": "CCN(CC)CCN1C(=O)C(O)=C(C(=O)c2cc3ccccc3o2)C1c1cccnc1", "note": "(stereo not given)", "activation": "11.5% (inactive)"}, {"molecule": "Cc1cc(OCC(=O)Nn2cnnc2)ccc1Br", "activation": "8.36% (inactive)"}, {"molecule": "CSc1nc(C)c2c(c1C#N)CCCC2", "activation": "-4.49% (inactive)"}, {"molecule": "CCN(CC)Cc1c(O)ccc2c(C)c(CC(=O)OC)c(=O)oc12", "Potency": "10 µM (active)"}, {"molecule": "CCOC(=O)NC(Nc1sc2c(c1C(=O)OC)CCN(C)C2)(C(F)(F)F)C(F)(F)F", "activation": "6.5% (inactive)"}, {"molecule": "CC(=O)O[C@]12CC[N@+]3(C)CCCC[C@@H]3[C-]1Nc1ccccc12", "activation": "4.44% (inactive)"}, {"molecule": "CCOC(=O)C(C(=O)OCC)N(C#N)c1nc(SC)nc(N(C)C)n1", "activation": "-11.1% (inactive)"}, {"molecule": "Cc1cc(C(F)(F)F)c(C#N)c(SCC(=O)NC2CC2)n1", "activation": "16.3% (inactive)"}, {"molecule": "Cc1cc(C)nc(NC2=NCC(=O)N2c2ccc(Cl)cc2)n1", "activation": "16.5% (inactive)"}, {"molecule": "CCCN(CCC)C(=O)CC(c1ccc(F)cc1)c1ccco1", "note": "(stereo not given)", "activation": "13.9% (inactive)"}, {"molecule": "CC(C)(C)NCc1cc2ccccc2[nH]c1=O", "activation": "-14.6% (inactive)"}, {"molecule": "COc1ccc(CCn2c(=N)c(C#N)cc3c(=O)n4ccccc4nc32)cc1", "activation": "22.3% (inactive)"}, {"molecule": "CCN(CC)CCNc1ncnc2c1[nH]c1ccc(OC)cc12", "activation": "2.09% (inactive)"}, {"molecule": "CNc1nc(C)c(C#N)cc1C(C)=O", "activation": "6.97% (inactive)"}, {"molecule": "COC(=O)c1sc(NC(C)=O)c(C(=O)OC)c1C", "activation": "21.1% (inactive)"}, {"molecule": "CCOc1ccc(/C(O)=C2/C(=O)C(=O)N(CCN(C)C)C2c2ccccc2)cc1Cl", "note": "(stereo not given)", "activation": "2.13% (inactive)"}, {"molecule": "CC1(C)CC(=O)C=C(N=CC2=C(O)CC(C)(C)CC2=O)C1", "activation": "-17.7% (inactive)"}, {"molecule": "CNc1ccccc1-c1nc2ccccc2n(C)c1=O", "activation": "-4.3% (inactive)"}, {"molecule": "CCc1nc(NCC2CCCO2)c(C#N)c2c1COC(C)(C)C2", "note": "(stereo not given)", "activation": "-11.3% (inactive)"}, {"molecule": "COc1ccccc1C1/C(=C(\\O)c2ccc3c(c2)OCCO3)C(=O)C(=O)N1CCCN(C)C", "note": "(stereo not given)", "activation": "-1.93% (inactive)"}, {"molecule": "COc1ccc(-n2c(SCC(N)=O)nc3sc4c(c3c2=O)CCN(C)C4)cc1", "activation": "-0.0215% (inactive)"}, {"molecule": "Cc1cc(C)c(S(=O)(=O)O)c(C)n1", "activation": "11.7% (inactive)"}, {"molecule": "COc1cccc(/C(O)=C2/C(=O)C(=O)N(CCCN(C)C)C2c2cccc(Cl)c2)c1", "note": "(stereo not given)", "activation": "9.88% (inactive)"}, {"molecule": "Cc1cc(C)nc(N(C#N)CN2C(=O)c3ccccc3C2=O)n1", "activation": "12.2% (inactive)"}, {"molecule": "O=c1c2ccccc2ncn1Cc1ccco1", "activation": "2.2% (inactive)"}, {"molecule": "Cc1sc(-n2c(C)ccc2C)c(C#N)c1C", "activation": "5.91% (inactive)"}]}]}
